Hit rate of the full screen: of about 340,000 compounds, about 3,400 (1%) were called active.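 Rule for the calls: active = inhibition above the mean over all tested compounds plus 3 SD (cut at about 4.2% in these data); inactive = the rest.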 Only a selection was taken, and actives are over-represented in it overall.
Each molecule was assayed against Nuclear receptor subfamily 0 group B member 1 (Homo sapiens) (UniProt P51843) (assay: DAX1 (NR0B1) inhibitors, primary screen, cell-based, HEK293, Gal4-DAX1, luciferase luminescence (AID 504766;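 note: 0% = DAX1-transfected cells with DMSO and 100% = empty-vector control cells with DMSO; inhibition shows as a rise in luminescence from relieved DAX1 repression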)). Conditions: HEK293 Gal4-DAX1 luciferase reporter, at 6.75 µM, hits give high values.
Sequence of Nuclear receptor subfamily 0 group B member 1 (Homo sapiens) (P51843 207-470 limits assumed): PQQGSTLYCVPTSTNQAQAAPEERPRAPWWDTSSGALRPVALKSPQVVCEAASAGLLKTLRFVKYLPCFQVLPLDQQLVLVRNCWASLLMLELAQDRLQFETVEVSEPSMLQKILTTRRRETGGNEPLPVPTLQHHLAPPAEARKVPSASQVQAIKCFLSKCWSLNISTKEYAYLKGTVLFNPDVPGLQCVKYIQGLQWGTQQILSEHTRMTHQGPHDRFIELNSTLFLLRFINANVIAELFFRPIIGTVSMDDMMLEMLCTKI
`CN(Cc1ccccc1)C(=O)c1ccc(COc2ccccc2)cc1` was tested, and the inhibition was 0.19% (inactive). For `CCCc1c(C)nc2scc(-c3ccc(Cl)cc3)n2c1=O`, the inhibition was 1.4% (inactive). For `CNS(=O)(=O)c1ccc(NC(=O)Nc2ccc3c(c2)OCO3)cc1`, the inhibition was 4.23% (active). In the case of `COC(=O)c1ccccc1N=NNc1ccc([N+](=O)[O-])cc1`, the inhibition is reported as 2.03% (inactive). With `O=C(NCCc1cccc(F)c1)C1CC(O)CN1C(=O)Nc1ccccc1` (stereo not given) the inhibition was 0.98% (inactive). With `Cc1ccc(C(=O)N[C@H](C(=O)N2CCN(c3ncccn3)CC2)C(C)C)cc1` the inhibition was 1.36% (inactive). For `CCCCN1C[C@H](c2ccc(Br)cc2)[C@@H](CC(=O)Nc2ccc(Br)cc2)C1=O`, the inhibition was -0.08% (inactive). In the case of `N#Cc1c(C(F)(F)F)cc(-c2ccc(Cl)cc2)nc1SCC(=O)O`, the inhibition is reported as 4.58% (active). For `CCOC(=O)/C(C#N)=C\c1c(C)cc(C)c(COC(C)=O)c1C`, the inhibition was 5.6% (active). For `CC1(C)CC(=O)C=C(c2ccc(COC(=O)c3cc(F)cc(F)c3)cc2)C1=O`, the inhibition was -0.88% (inactive). With `Cc1ccc(Oc2nc3ccccc3n3c(C)nnc23)cc1` the inhibition was -0.82% (inactive). In the case of `O=C(Cn1c(=S)nc2ccccn21)N1CCc2ccccc2C1`, the inhibition is reported as 1.21% (inactive). For `Fc1ccccc1/C=N/Nc1cc(N2CCCCC2)ncn1`, the inhibition was 9.97% (active). With `COC(=O)c1sccc1NC(=O)c1ccc(Cl)cc1` the inhibition was 0.77% (inactive). `Nc1cccc(OCCCCCOc2cccc(N)c2)c1` was tested, and the inhibition was -0.21% (inactive). `CCOC(=O)C(C(=O)c1ccccc1)C(c1ccccc1)c1nccc2ccccc12` (stereo not given) was tested, and the inhibition was -0.83% (inactive). `CCc1ccc(N(CC(=O)Nc2sc3c(c2C(=O)OC)CCCC3)S(C)(=O)=O)cc1` was tested, and the inhibition was 5.84% (active). In the case of `COC(=O)C(Cc1c[nH]c2ccccc12)NC(=O)CCNC(=O)c1ccco1` (stereo not given), the inhibition is reported as 0.93% (inactive). In the case of `CC(=O)c1ccc(NC(=O)CSC(=S)N2CCCC2)cc1`, the inhibition is reported as -0.17% (inactive). For `COc1ccc(C(C(=O)NCC2CCCO2)N(C(=O)Cn2nnc3ccccc32)c2ccc(NC(C)=O)cc2)cc1OC` (stereo not given), the inhibition was -0.65% (inactive). For `CCN(CC)C(=O)C1=C(C)N(Cc2ccc(C(C)(C)C)cc2)C(=O)C(CC(=O)NCc2cccc3ccccc23)C1` (stereo not given), the inhibition was -0.14% (inactive). In the case of `COc1ccc(OC)c(/C=C/C(=O)c2ccc3c(c2)OCO3)c1`, the inhibition is reported as 5.49% (active). For `COc1ccc(C(=O)c2oc3ccc(Br)cc3c2NC(C)=O)cc1`, the inhibition was 0.74% (inactive). `COC(=O)c1cccc(N(C(=O)CNC(=O)c2cccs2)C(C(=O)NCC2CCCO2)c2ccc(OC)c(OC)c2)c1` (stereo not given) was tested, and the inhibition was 4.73% (active). For `O=C1CCC(C(=O)OCC(=O)Nc2ccc(OC(F)F)cc2)=NN1`, the inhibition was 0.5% (inactive). In the case of `C[C@H]1CN([C@@H](C)CO)C(=O)c2cc(-c3ccccc3F)cnc2O[C@H]1CN(C)C(=O)C1CCOCC1`, the inhibition is reported as 1.09% (inactive). With `CCC(=O)N1c2ccccc2NC2=C(C(=O)CCC2)C1c1ccco1` (stereo not given) the inhibition was -0.14% (inactive). In the case of `N#CCCN(C(=S)Nc1ccc(Cl)c(Cl)c1)C1CCCCC1`, the inhibition is reported as -0.53% (inactive). With `C[C@@H]1CN([C@@H](C)CO)C(=O)CCCn2cc(nn2)CO[C@H]1CN(C)S(=O)(=O)c1ccc(-n2cccn2)cc1` the inhibition was 1.04% (inactive). `COc1ccc(-c2noc(CCCC(=O)NC3CCCC3)n2)cc1OC` was tested, and the inhibition was 0.14% (inactive). In the case of `Cn1nc(-c2ccccc2)c2cc([N+](=O)[O-])ccc21`, the inhibition is reported as 0.55% (inactive). In the case of `CCCOC(=O)c1ccc(N2C(=O)c3ccccc3C2=O)cc1`, the inhibition is reported as -0.27% (inactive). For `Cc1csc(SCC(=O)Nc2ccc(C)c(S(=O)(=O)N(C)C)c2)n1`, the inhibition was 0.09% (inactive). `O=C1CC(c2ccccc2)CC(O)=C1C=NCCN1CCOCC1` (stereo not given) was tested, and the inhibition was -0.18% (inactive). In the case of `COc1ccc(CN2C(=O)C(CC(=O)NCCN3CCOCC3)CC(C(=O)N(C(C)C)C(C)C)=C2C)cc1` (stereo not given), the inhibition is reported as -0.44% (inactive). In the case of `COc1ccc(-c2cnc3c(c2)C(=O)N([C@H](C)CO)C[C@@H](C)[C@H](CN(C)Cc2ccccc2)O3)cc1`, the inhibition is reported as 1.69% (inactive). For `Cc1cc(OCC(=O)Nc2nccs2)c2c(C)c(C)c(=O)oc2c1`, the inhibition was 0.98% (inactive). In the case of `O[C@@H]1C[C@H](c2ccccc2)N(Cc2cccs2)C[C@H]1n1cc(C2CC2)nn1`, the inhibition is reported as 1.9% (inactive). With `CCOC(=O)c1cc2c(nc1NC(=S)Nc1ccccc1)CC(C)(CC)OC2` (stereo not given) the inhibition was 0.77% (inactive). For `CCOc1ccc2sc(NS(=O)(=O)c3ccc(N)cc3)nc2c1`, the inhibition was 2.57% (inactive). `FC(F)(F)c1cccc(Cc2noc(CN3CCC(N4CCCCC4)CC3)n2)c1` was tested, and the inhibition was 0.44% (inactive). `Cc1cc2ccccc2n1CCNC(=O)COc1ccc2ccccc2c1` was tested, and the inhibition was -0.5% (inactive). `O=Cc1ccc(OCc2cn3ccccc3n2)cc1` was tested, and the inhibition was 7.12% (active). For `CC1(C)CC(=O)C(C2c3ccccc3S(=O)(=O)c3ccccc32)C(=O)C1`, the inhibition was 5.54% (active). `O=C(Nc1ccc(N2CCOCC2)cc1)c1ccc2c(c1)OCO2` was tested, and the inhibition was 1.98% (inactive). With `C=CCn1nc(C(=O)OCC)cc1-c1sc(NC(=O)c2ccccc2)nc1C` the inhibition was -1.54% (inactive). `Cc1ccc(-c2csc(NC(=O)C3=COCCO3)n2)cc1C` was tested, and the inhibition was -1.52% (inactive). With `Cc1onc(-c2ccccc2)c1-c1nnc(COC(=O)c2ccc(N(C)C)cc2)o1` the inhibition was -0.6% (inactive). `CCOC(=O)c1c(NC(=S)SC)sc(C(=O)N2CCc3ccccc3C2)c1C` was tested, and the inhibition was 0.87% (inactive). For `C[C@H]1CN([C@@H](C)CO)C(=O)CCCn2cc(nn2)CO[C@@H]1CN(C)C(=O)Nc1ccccc1`, the inhibition was 1.03% (inactive). In the case of `CCOC(=O)C(NC(C)=O)C(=O)Nc1ccc(OC)cc1` (stereo not given), the inhibition is reported as 1.97% (inactive). For `CC(C)c1ccc(C=NNc2ccc([N+](=O)[O-])cn2)cc1`, the inhibition was 4.47% (active). With `O[C@H]1C[C@H](c2ccc(Cl)cc2)N(Cc2cccs2)C[C@@H]1n1cc(C2CC2)nn1` the inhibition was 0.67% (inactive). In the case of `C[C@H]1Cn2cnc(C(=O)N[C@@H](Cc3c[nH]c4ccccc34)C(=O)OC(C)(C)C)c2C(=O)N1`, the inhibition is reported as 0.77% (inactive). In the case of `CCn1c(CN2C(=O)CSc3ccccc32)n[nH]c1=S`, the inhibition is reported as 7.22% (active). In the case of `C[C@H]1CN([C@@H](C)CO)C(=O)CCCn2cc(nn2)CO[C@@H]1CN(C)S(=O)(=O)c1ccc(-c2ccccc2)cc1`, the inhibition is reported as 0% (inactive). With `CCn1c(=O)c(=O)n(CC)c2cc(S(=O)(=O)N3CCc4ccccc43)ccc21` the inhibition was -1.26% (inactive). With `CCN(CC)C(=O)C1=C(C)N(Cc2ccc(F)cc2)C(=O)C(CC(=O)NCc2cccc3ccccc23)C1` (stereo not given) the inhibition was -0.64% (inactive). With `CCOC(=O)c1cc(-c2sc(NC(=O)c3ccccc3)nc2C)n(Cc2ccccc2)n1` the inhibition was -1.03% (inactive). `C[C@@H]1CN([C@@H](C)CO)C(=O)c2cc(Br)cnc2O[C@H]1CN(C)Cc1ccc(-c2ccccc2)cc1` was tested, and the inhibition was 0% (inactive). For `Cc1ccc(S(=O)(=O)NCCSc2ccccc2)cc1[N+](=O)[O-]`, the inhibition was -0.31% (inactive). With `COc1ccc(C(=O)Nc2nncs2)c(OC)c1` the inhibition was 5.95% (active). In the case of `COCCNC(=O)CSc1nc(N)c(NC(=O)c2ccco2)c(=O)[nH]1`, the inhibition is reported as 0.48% (inactive). In the case of `Cc1ccc(C(=O)OC2CCCN(C)C2)cc1` (stereo not given), the inhibition is reported as 1.89% (inactive). `Cc1ccc(/C(N)=N/OC(=O)COc2ccc(Cl)c(C)c2)cc1` was tested, and the inhibition was -0.49% (inactive). With `Cc1ccc(S(=O)(=O)NN=C2CC(C)(C)CC(=O)C2(C)C)cc1` the inhibition was 1.47% (inactive). For `CN(C)/C=C(/C(=O)c1ccccc1)S(=O)(=O)c1ccc(Cl)cc1`, the inhibition was -0.08% (inactive). With `COc1ccc(OCc2n[nH]c(=S)n2N)cc1` the inhibition was 0.95% (inactive). With `N#CCCN1CCN(S(=O)(=O)c2ccc(S(=O)(=O)NC3CC3)cc2)CC1` the inhibition was -1.02% (inactive). In the case of `COc1ccc(-c2noc(-c3cccc(OC)c3OC)n2)cc1OC`, the inhibition is reported as 4.33% (active). With `CC(=O)NN1C(=O)c2ccccc2NC1c1ccccc1` (stereo not given) the inhibition was -1.71% (inactive). `COc1ccc(NC(=O)CN(C)C(=O)c2cc(C)oc2C)cc1` was tested, and the inhibition was -0.29% (inactive). `COc1ccc(-c2ccc(CN3C(CC(C)C)C(=O)N(Cc4cn(CC5CCCCC5)nn4)CCS3(=O)=O)cc2)cn1` (stereo not given) was tested, and the inhibition was -0.76% (inactive). `Cn1c(CNc2nc(-c3ccccc3)cs2)nnc1SCC(=O)c1ccccc1` was tested, and the inhibition was -1.22% (inactive). In the case of `COc1ccc(CN2C[C@H]3CON(C)[C@H]3C[C@H]2c2ccc(-c3cccc(F)c3)cc2)cc1`, the inhibition is reported as 1.13% (inactive). `O=S(=O)(Nc1ccc(-n2cnnn2)cc1)c1ccc(Cl)cc1` was tested, and the inhibition was 0.55% (inactive). `O=[N+]([O-])c1ccc2c(c1)C(O)n1nc(-c3ccccc3)nc1S2` (stereo not given) was tested, and the inhibition was 6.7% (active). For `COc1ccc(S(=O)(=O)N(C)C)cc1NC(=O)COC(=O)c1n[nH]c2ccccc12`, the inhibition was -0.33% (inactive). For `O=C(C[C@H]1C[C@@H]2c3cc(NC(=O)C4CCC4)ccc3O[C@@H]2[C@H](CO)O1)NC1CCCCC1`, the inhibition was 1.37% (inactive). In the case of `O=C(Nc1ccccc1F)c1ccc2c(c1)OCO2`, the inhibition is reported as 4.59% (active). In the case of `CCOc1cc(/C=N/NC(=O)c2c(C)nc3ccc(Cl)cn23)ccc1O`, the inhibition is reported as 0.71% (inactive). In the case of `CN(C)S(=O)(=O)c1cccc(NC(=O)COc2ccc3ccccc3c2)c1`, the inhibition is reported as -1.43% (inactive). `COc1ccc(S(=O)(=O)N2CCC(C(=O)NCCC(=O)NCCc3cccc(F)c3)CC2)cc1` was tested, and the inhibition was 0.25% (inactive). For `OCCC#Cc1ccc(CN2CCN(Cc3ccsc3)C(CCO)C2)cc1` (stereo not given), the inhibition was 2.04% (inactive). In the case of `Cc1cccc(NC(=O)CN2C(=O)CNC2=O)c1`, the inhibition is reported as 1.34% (inactive). With `Cc1ccc(C(=O)O/N=C(\N)c2ccccn2)cc1Cl` the inhibition was -3.11% (inactive). `N#CCCN1CCN(S(=O)(=O)c2ccc(S(=O)(=O)N3CCCC3)cc2)CC1` was tested, and the inhibition was 2.37% (inactive). With `COc1ccc2nc(SCc3ccccc3)nc(C)c2c1` the inhibition was 4.59% (active). For `CC(NC(=O)c1cc(=O)[nH]c2ccccc12)c1ccc(F)cc1F` (stereo not given), the inhibition was 0.16% (inactive). For `Cc1cc(Nc2ccc(Br)cc2)nc2ccccc12`, the inhibition was 5.55% (active).
